The structures appear in SMILES notation. In all, about 290,000 compounds went through this assay and about 1,800 (0.62%) were called active. What follows is part of a selection rich in actives, with near analogues and random picks from the rest. A number with no mark means an inactive call. Rule as the data show it: active = inhibition above about 50%; inactive = the rest.

The assay is described as follows: inhibition of NOD2-driven NF-kB reporter – cell-based, luminescence, uHTS, HEK293 (AID 1566). Conditions: HEK293 NOD2/NF-kB luciferase reporter, at 4 µM, active compounds read high.
For `COc1cc(/C=C/C(=O)OCC(=O)NC2CC2)cc(S(=O)(=O)N2CCc3ccccc32)c1OC`, the inhibition – broadly, the drop in the measured response relative to a control, in per cent – is 15%. `Cc1ccc(C(=O)Nc2nnc(S(=O)(=O)N3CCCCCC3)s2)cc1`: the inhibition is 4.6%. The figure for `COc1ccc(CCNc2oc(COc3ccccc3F)nc2C#N)cc1OC` is 9.2%. Turning to `Cc1c(NC(=O)NCc2ccccc2)c(=O)n(-c2ccccc2)n1C`, the inhibition is -6.6%.

Regarding `COc1ccc(N2C(=O)C3C4C=CC(c5ccccc5)(C3C2=O)C2C(=O)N(c3ccc(OC)cc3)C(=O)C42)cc1` (centres undefined), the inhibition was 8%. For `O=C1c2ccccc2C(=O)c2c1oc(C(F)(F)F)c2C(=O)c1ccccc1`, the inhibition was 77.4% (active). Regarding `CCOc1ccccc1C(=O)N1CCN(c2cccc(Cl)c2)CC1`, the inhibition is -14%. For `Cc1cc(OCC(=O)Nc2ccncc2)ccc1Cl`, the inhibition is 39.6%. Take `CCCOc1ccc(/C=N/Nc2ccccc2[N+](=O)[O-])c(O)c1`: the inhibition is 42.2%. Take `O=C(N/N=C/c1cc([N+](=O)[O-])ccc1O)NC12CC3CC(CC(C3)C1)C2`: the inhibition is 64% (active). Take `CCn1cc(CNC(=O)c2ccc3nc(Cc4ccccc4F)oc3c2)cn1`: the inhibition was 24.7%. To `O=C(CC1CC2CCC1C2)OCC(=O)c1c[nH]c2ccccc12` (centres undefined) belongs 12.6%.

On to `CCN1CCN(c2ncnc3sc(C)c(-c4ccccc4)c23)CC1`, for which the inhibition is 35.6%. Regarding `CCOC(=O)C1CCN(c2ncnc3c2cnn3-c2ccccc2)CC1`, the inhibition is 1.8%.

In the case of `COc1ccc(-c2nn(C)c(=O)c3ccccc23)cc1NC(=O)COc1ccc(C)cc1`, the inhibition is 53.6% (active). Take `CCOc1ccc(CN(C)CC(=O)Nc2cc(OC)c([N+](=O)[O-])cc2C)cc1`: the inhibition is -8%. With `COc1cc(/C=C2/SC(=O)NC2=O)ccc1OCc1ccccc1`, the inhibition is -9.8%. Consider `Cc1ccc2c(COC(=O)c3c(C)noc3C)cc(=O)oc2c1`, for which the inhibition was 0.4%. To `CCCn1ncc(CN2CCC(Oc3ccc(C(=O)N4CCCC4)cc3)CC2)c1C` belongs -37.8%; to `CC(C)OC(=O)Nc1ccc(Oc2c(F)c(F)c(F)c(F)c2F)cc1`, -5.3%. Take `N#CCSc1nc(Nc2ccc3c(c2)OCO3)c2ccccc2n1`: the inhibition was 22%. As for `CCN1C=CC(=C2C(=O)c3ccccc3C2=O)C=C1`, the inhibition is 54.1% (active). The figure for `COc1cccc(C(=O)NNC(=O)C(=O)Nc2ccc(C)cc2)c1` is 4.6%; for `COc1ccc(NC(=O)COC(=O)C2CCC(C(C)(C)C)CC2)c([N+](=O)[O-])c1` (centres undefined) it is 16.1%. As to `COCCN=C1NN=C(c2cc(C)n(CC3CCCO3)c2C)CS1` (centres undefined), the inhibition was 19.4%. To `CCOCCCNS(=O)(=O)c1ccc(NC(=O)c2ccccc2)cc1` belongs 11.3%.

Consider `CCc1cc2c3c(c1)C(C)CC(C)(C)N3C(=O)C2=O` (centres undefined), for which the inhibition was 11.8%. As for `Cc1cc(NC(=O)CSc2nnnn2C)n(-c2ccccc2)n1`, the inhibition is 6.4%. `O=C(N/C(=C\c1cccnc1)C(=O)N1CCCCC1)c1cccc(Br)c1`: the inhibition is 0.3%. For the molecule `COc1ccc(-c2nc(CN3CCN(c4ccccc4OC)CC3)c(C)o2)cc1`, the inhibition is 1.8%.

For `c1ccc(CCSc2nccn2-c2ccccc2)cc1`, the inhibition was -141%. Take `C=CCn1c(O)c(C=Nc2ccc(CN3CCCCC3)cc2)c(=O)[nH]c1=S`: the inhibition was 25.5%. On to `COc1ccc(-c2cc(=O)oc3cc(OCC(=O)N4C[C@H]5C[C@@H](C4)c4cccc(=O)n4C5)ccc23)cc1`, for which the inhibition was 3.1%. `Cc1cnnn1-c1cccc([N+](=O)[O-])c1`: the inhibition is -9.2%. Turning to `Cc1ccc(S(=O)(=O)Nc2ccc(N3CCOCC3)cc2)cc1`, the inhibition is 0.3%. Turning to `COc1cccc(/C=N/Nc2ncnc(N)c2[N+](=O)[O-])c1OC`, the inhibition is -39.2%. Turning to `CN1/C(=C\C=C(/C#N)C(=O)Nc2ccccc2F)C(C)(C)c2ccccc21`, the inhibition is 23.2%. As to `COc1cc(C(=O)Nc2ccccc2N2CCOCC2)ccc1OCc1c(C)noc1C`, the inhibition is 1.5%. For the molecule `COc1ccc(/C=N/OCC(=O)Nc2nc3ccccc3s2)cc1OC`, the inhibition is -1.1%. Consider `CCOC(=O)CSc1nc2sc3c(c2c(=O)[nH]1)CCCC3`, for which the inhibition was 8.9%.

As to `CCCc1ccc(-c2cc(C(=O)Nc3ccc([N+](=O)[O-])cn3)c3ccccc3n2)cc1`, the inhibition was -29.8%. To `CCCCCCc1cc2cc(C(N)=O)c(=N)oc2cc1O` belongs 1.5%; to `C/C(=N\Nc1ccc(C)c(Cl)c1)c1ccncc1`, -32.8%. Regarding `CCS(=O)(=O)N1CCN=C1SCc1cccc(F)c1`, the inhibition was 8.5%. For the molecule `COc1ccc(CCNc2oc(COc3ccccc3)nc2C#N)cc1`, the inhibition was -27.2%. For the molecule `CC1(C)Cc2ccccc2C2=C(C(=O)N3CCCCCC3)C(=O)C(=O)N21`, the inhibition is 16.7%. With `CCCCCCn1ccc(=N)cc1`, the inhibition was 40.3%. In the case of `CCCC(=O)C1=C(O)C(C(=O)OC)C(C)(C)CC1=Nc1cccc2ccccc12` (centres undefined), the inhibition is 13.4%. Consider `Cc1nnsc1C(=O)NC1CCCc2c1cnn2-c1cc(F)cc(F)c1` (centres undefined), for which the inhibition is 21.9%. Take `O=C(O)COc1ccccc1/C=N/n1c(C2CCCCC2)n[nH]c1=S`: the inhibition is 17.3%. `O=C(COc1ccc(Cl)cc1Cl)Nc1ccccn1`: the inhibition is 62.1% (active). As to `Nc1nnc(COc2ccccc2)s1`, the inhibition is -4.5%. To `C/C(=N/NC(=O)CN1CCN(Cc2ccccc2Cl)CC1)c1cccs1` belongs 20%; to `Cc1oc(-c2ccc(Cl)cc2)nc1CS(=O)CC(=O)NCCCN1CCOCC1` (centres undefined), 16.6%; to `CN(C)S(=O)(=O)c1cccc(NC(=O)c2ccncc2)c1`, 12.4%. Regarding `CCOC(=O)CNC(=O)c1cc(-c2ccc3c(c2)OCCO3)oc1C`, the inhibition is -25%. To `CCOC(=O)c1[nH]c2ccc(OCC)cc2c1NC(=O)CN1CCC2(CC1)OCCO2` belongs -2.2%. The figure for `Cc1ccc(S(=O)(=O)N2CCN3CCCC3C2)cc1` (centres undefined) is 17.2%; for `Cc1ccc(C#N)c(SCc2nnc(-c3ccc(Cl)cc3)o2)n1` it is 67.8% (active).

Values taken from PubChem BioAssay AID1566 (Sanford-Burnham Center for Chemical Genomics, 2009).
